Results taken from publication PMC5540273 (PLoS ONE, 2017).

These compounds were tested on IRAK3. Details: concentration: 1 μM, replicates: in singlicate; n = 1.
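Also: KINOMEscan kinase panel screen.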

Row | SMILES | %Inh [%]
1 | COc1ccc(-c2cc3c(C)nc(N)nc3n([C@H]3CC[C@H](O)CC3)c2=O)cn1 | 0
2 | CCC(=O)c1c(-c2ccccc2)c2cc(Cl)ccc2c(=O)n1Cc1ccc(C(=O)O)cc1 | 0
3 | O=C(NCc1cccs1)c1cc(C(=O)c2c(Cl)cccc2Cl)c[nH]1 [GW823670] | 26
4 | COc1cccc(C2=C(N(C)c3ccccc3)C(=O)NC2=O)c1 [SB-334865] | 20
5 | CC(C)(C)c1ccc(C(=O)Nc2cn3cc(-c4ccccc4)ccc3n2)cc1 | 12
6 | CCC(=O)c1c(-c2ccccc2)c2cc(Cl)ccc2c(=O)n1Cc1cc(S(C)(=O)=O)n(CC(F)F)n1 | 0
7 | CCC(=O)c1c(-c2ccccc2)c2cc(Cl)ccc2c(=O)n1Cc1cc(S(C)(=O)=O)n(CCC(C)(C)O)n1 | 25
8 | COc1cc2nccc(Nc3ccc(OCc4ccc(NC(C)=O)cc4)cc3)c2cc1OC.Cl [GW440135] | 1
9 | COc1cc2nccc(Nc3cccc(Oc4ccccc4)c3)c2cc1OC.Cl [GW284543] | 2
10 | Cl.c1ccc(Cn2cnc3cc(Nc4ncnc5ccccc45)ccc32)cc1 [GW272142] | 0
11 | O=C(NCCNc1ccnc(Nc2ccc(F)cc2)n1)Nc1ccc2c(c1)OCO2 [GSK1379882] | 7
12 | Nc1ncnc2c1ncn2-c1ccc(Cl)cc1 [AH2635] | 0
13 | COc1cc(Nc2nccc(N3CCC(NC(=O)C(C)c4ccc(Cl)cc4)C3)n2)cc(OC)c1OC (stereo not drawn) [GSK1379757] | 68
14 | Cc1c(Cn2c(C)nn3c(=O)cc(N4CCO[C@H](C)C4)nc23)cccc1C(F)(F)F [GSK2373690] | 14
15 | CCc1nc(-c2cccc(C)c2)c(-c2ccncc2)s1 | 0
16 | Cc1nnc(-c2ccc(C)c(-c3ccc(C(=O)O)cc3)c2)o1 [GW608005] | 0
17 | CCC(=O)c1c(-c2ccccc2)c2cc(Cl)ccc2c(=O)n1Cc1cc(C(=O)NC2CC2)n(C)n1 | 0
18 | Nc1nc(-c2ccccc2F)c(-c2ccnc3ccccc23)s1 [GW560459] | 17

Row | SMILES | %Inh [%]
19 | Cc1nnc(-c2ccc3ncn(-c4ccc(S(C)=O)cc4)c3c2)o1 (stereo not drawn) | 0
20 | CCS(=O)(=O)c1ccc(OC)c(Nc2ncc(-c3ccc(F)cc3)o2)c1.Cl [GW591947] | 0
21 | CCS(=O)c1ccc(-c2coc3ccc(-c4nnc(C)o4)cc23)cc1 (stereo not drawn) | 0
22 | Nc1n[nH]c2nnc(-c3ccccc3)c(-c3ccccc3)c12 [GW554060] | 9
23 | O=C(Nc1n[nH]c2nc(-c3ccccc3)c(Cl)cc12)C1CC1 [SB-734909] | 23
24 | COC(=O)c1c(-c2ccccc2)c2cc(Br)ccc2c(=O)n1Cc1ccc(S(C)(=O)=O)cc1 | 32
25 | Cc1ccc(Oc2ccc(Nc3ncnc4cc[nH]c34)cc2C)cn1 | 16
26 | O=C(Nc1n[nH]c2nc(-c3ccccc3)c(Br)cc12)C1CC1 [SB-708998] | 0
27 | CN(C)c1cc(-c2ccc3c(N)n[nH]c3c2)nc(N)n1 [GSK2219329] | 0
28 | COc1ccc(-n2cnc3c(N)ncnc32)cc1 [SKF-97236] | 12
29 | CCCC(=O)Nc1n[nH]c2ncc(-c3cccc4ccccc34)cc12 [SB-642057] | 0
30 | FC(F)(F)c1ccc(-c2ncn(CCCN3CCOCC3)c2-c2ccncc2)cc1 [SB-217780] | 10
31 | Cn1c(=O)c(F)c(Nc2ccc(I)cc2F)c2c(=O)n(OC[C@H](O)CO)cnc21 | 0
32 | COc1ccc(Nc2nccc(N3CCC(NS(=O)(=O)c4ccc(NC(C)=O)cc4)C3)n2)cc1 (stereo not drawn) [GSK1379729] | 17
33 | Cl.NS(=O)(=O)c1cccc(Nc2cc(-c3ccc(F)cc3)n[nH]2)c1 [GW824645] | 0
34 | OCCCNc1nccc(-c2c(-c3cccc(C(F)(F)F)c3)nn3cc(C(F)(F)F)ccc23)n1 [GW630813] | 0
35 | CCc1ccc(-c2ccc3c(c2)-c2nn(C)cc2S(=O)(=O)N3C)cc1 | 0
36 | COc1ccc(-c2coc3ccc(-c4nnc(SCc5cccc(C#N)c5)o4)cc23)cc1 | 0

Each compound was assayed on IRAK4. Details: concentration: 1 μM, replicates: in singlicate; n = 1.

Row | SMILES | %Inh [%]
37 | COc1ccc(-c2cc3c(C)nc(N)nc3n([C@H]3CC[C@H](O)CC3)c2=O)cn1 | 0
38 | CCC(=O)c1c(-c2ccccc2)c2cc(Cl)ccc2c(=O)n1Cc1ccc(C(=O)O)cc1 | 0
39 | O=C(NCc1cccs1)c1cc(C(=O)c2c(Cl)cccc2Cl)c[nH]1 [GW823670] | 0
40 | COc1cccc(C2=C(N(C)c3ccccc3)C(=O)NC2=O)c1 [SB-334865] | 24
41 | CC(C)(C)c1ccc(C(=O)Nc2cn3cc(-c4ccccc4)ccc3n2)cc1 | 13
42 | CCC(=O)c1c(-c2ccccc2)c2cc(Cl)ccc2c(=O)n1Cc1cc(S(C)(=O)=O)n(CC(F)F)n1 | 27
43 | CCC(=O)c1c(-c2ccccc2)c2cc(Cl)ccc2c(=O)n1Cc1cc(S(C)(=O)=O)n(CCC(C)(C)O)n1 | 1
44 | COc1cc2nccc(Nc3ccc(OCc4ccc(NC(C)=O)cc4)cc3)c2cc1OC.Cl [GW440135] | 0
45 | COc1cc2nccc(Nc3cccc(Oc4ccccc4)c3)c2cc1OC.Cl [GW284543] | 0
46 | Cl.c1ccc(Cn2cnc3cc(Nc4ncnc5ccccc45)ccc32)cc1 [GW272142] | 15
47 | O=C(NCCNc1ccnc(Nc2ccc(F)cc2)n1)Nc1ccc2c(c1)OCO2 [GSK1379882] | 0
48 | Nc1ncnc2c1ncn2-c1ccc(Cl)cc1 [AH2635] | 0
49 | COc1cc(Nc2nccc(N3CCC(NC(=O)C(C)c4ccc(Cl)cc4)C3)n2)cc(OC)c1OC (stereo not drawn) [GSK1379757] | 10
50 | Cc1c(Cn2c(C)nn3c(=O)cc(N4CCO[C@H](C)C4)nc23)cccc1C(F)(F)F [GSK2373690] | 24
51 | CCc1nc(-c2cccc(C)c2)c(-c2ccncc2)s1 | 0
52 | Cc1nnc(-c2ccc(C)c(-c3ccc(C(=O)O)cc3)c2)o1 [GW608005] | 13
53 | CCC(=O)c1c(-c2ccccc2)c2cc(Cl)ccc2c(=O)n1Cc1cc(C(=O)NC2CC2)n(C)n1 | 20
54 | Nc1nc(-c2ccccc2F)c(-c2ccnc3ccccc23)s1 [GW560459] | 15

Row | SMILES | %Inh [%]
55 | Cc1nnc(-c2ccc3ncn(-c4ccc(S(C)=O)cc4)c3c2)o1 (stereo not drawn) | 0
56 | CCS(=O)(=O)c1ccc(OC)c(Nc2ncc(-c3ccc(F)cc3)o2)c1.Cl [GW591947] | 3
57 | CCS(=O)c1ccc(-c2coc3ccc(-c4nnc(C)o4)cc23)cc1 (stereo not drawn) | 9
58 | Nc1n[nH]c2nnc(-c3ccccc3)c(-c3ccccc3)c12 [GW554060] | 19
59 | O=C(Nc1n[nH]c2nc(-c3ccccc3)c(Cl)cc12)C1CC1 [SB-734909] | 24
60 | COC(=O)c1c(-c2ccccc2)c2cc(Br)ccc2c(=O)n1Cc1ccc(S(C)(=O)=O)cc1 | 18
61 | Cc1ccc(Oc2ccc(Nc3ncnc4cc[nH]c34)cc2C)cn1 | 0
62 | O=C(Nc1n[nH]c2nc(-c3ccccc3)c(Br)cc12)C1CC1 [SB-708998] | 6
63 | CN(C)c1cc(-c2ccc3c(N)n[nH]c3c2)nc(N)n1 [GSK2219329] | 0
64 | COc1ccc(-n2cnc3c(N)ncnc32)cc1 [SKF-97236] | 7
65 | CCCC(=O)Nc1n[nH]c2ncc(-c3cccc4ccccc34)cc12 [SB-642057] | 41
66 | FC(F)(F)c1ccc(-c2ncn(CCCN3CCOCC3)c2-c2ccncc2)cc1 [SB-217780] | 0
67 | Cn1c(=O)c(F)c(Nc2ccc(I)cc2F)c2c(=O)n(OC[C@H](O)CO)cnc21 | 0
68 | COc1ccc(Nc2nccc(N3CCC(NS(=O)(=O)c4ccc(NC(C)=O)cc4)C3)n2)cc1 (stereo not drawn) [GSK1379729] | 57
69 | Cl.NS(=O)(=O)c1cccc(Nc2cc(-c3ccc(F)cc3)n[nH]2)c1 [GW824645] | 0
70 | OCCCNc1nccc(-c2c(-c3cccc(C(F)(F)F)c3)nn3cc(C(F)(F)F)ccc23)n1 [GW630813] | 2
71 | CCc1ccc(-c2ccc3c(c2)-c2nn(C)cc2S(=O)(=O)N3C)cc1 | 10
72 | COc1ccc(-c2coc3ccc(-c4nnc(SCc5cccc(C#N)c5)o4)cc23)cc1 | 0
